Compound activity from PubChem BioAssay.
HSV augment: HSV replication enhancement; HSV replication augmentation in cells, fold increase; maximum fold increase; hit rate 0.005% among 220,000; in the data active = maximum fold increase above about 1.5; tested in PC3 cells
L929 necroptosis: L929 zVAD cell death inhibition; viability rescue, % at 10 µM; AID 1377; L929 zVAD necroptosis rescue, ATP luminescence, 24 h; with zVAD 60 µM; hit rate 0.38% among 220,000;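 active = activation, scaled between plate controls, above about 75%, limit read from the data; inactive = activation under that limit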;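 also: 0% = zVAD with DMSO and 100% = DMSO alone without zVAD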
TNF death inh: inhibitors of TNF-alpha induced necroptosis in Jurkat FADD-/- cells; Jurkat FADD-/- TNF necroptosis rescue, ATP luminescence, 24 h; 0 = TNF only, 100 = no-TNF cells; activation (protection from cell death), % at 10 µM; hit rate 0.068% among 220,000; AID 463075;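 active = activation, meaning protection from cell death, of at least 50% relative to plate controls; inactive = activation below 50%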;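 also: necroptosis triggered by 40 ng/mL TNF-alpha added together with compound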
m-calpain inh: inhibitors of pig calpain II; hit rate 0.37% among 220,000; purified calpain II, fluorogenic peptide substrate, 30 min; inhibition, % at 16 µM;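 active = inhibition above about 50%, limit read from the data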
zVAD death conf: confirmed blocker of zVAD induced death in L929 cells | activation (protection from necroptosis), % at 10 µM | shares compounds with L929 necroptosis | L929 zVAD-induced necroptosis rescue, ATP luminescence, 24 h | hit rate 16% among 760;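 active = mean protection from necroptosis of at least 50% over duplicate tests; inactive = mean protection below 50%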;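 also: 0% = cells with zVAD alone and 100% = vehicle cells without zVAD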
An asterisk follows results filed as active. Hits are enriched below; roughly 0.77% of the tested compounds scored in any of these assays.

How did COc1ccc(/C=N/Nc2ccccn2)cc1O do in these assays?
HSV augment: inactive; L929 necroptosis: 90*; TNF death inh: 60*; m-calpain inh: 2; zVAD death conf: 64*

What do the screens show for `CCN(CC)Cc1cc2[nH]c3c4ccc(Cl)cc4ncc3c2cc1OC`?
HSV augment: inactive; L929 necroptosis: 81*; TNF death inh: -29; m-calpain inh: -32; zVAD death conf: 73*

What do the screens show for `CC(C)c1cc(C(=O)Nc2cccc(Cl)c2)no1`?
HSV augment: inactive; L929 necroptosis: 0; TNF death inh: -1; m-calpain inh: 29

How did CCOc1ccc(OCc2ccc(C(=O)N3CCCC(C)C3)cc2)cc1 (stereo unspecified) do in these assays?
HSV augment: inactive; L929 necroptosis: 1; TNF death inh: 0; m-calpain inh: 71*

How did Cc1c(NS(=O)(=O)c2ccc3c(c2)Cc2ccccc2-3)c(=O)n(-c2ccccc2)n1C do in these assays?
HSV augment: inactive; L929 necroptosis: 1; TNF death inh: 0; m-calpain inh: -29

What do the screens show for `O=C(Nc1nccs1)c1ccc(N2C(=O)[C@@H]3[C@H](C2=O)[C@H]2C=C[C@@H]3C2)cc1`?
HSV augment: inactive; L929 necroptosis: 79*; TNF death inh: 17; m-calpain inh: -1; zVAD death conf: 2

What do the screens show for `COc1ccc(/C=C/C(=O)C2(O)CCCCC2)cc1OC`?
HSV augment: inactive; L929 necroptosis: 16; TNF death inh: 7; m-calpain inh: 26

Results for CC(C)Cc1nc2ccccc2n1CCc1ccccc1 ?
HSV augment: inactive; TNF death inh: -1; m-calpain inh: 13

What do the screens show for `Cc1ccc(C(=O)COc2cc(C)nc3nncn23)cc1`?
HSV augment: inactive; L929 necroptosis: 1; TNF death inh: 2; m-calpain inh: 0

What do the screens show for `Cc1ccc(NC(=O)c2noc3c2CCCCC3)cc1`?
HSV augment: inactive; L929 necroptosis: 82*; TNF death inh: 2; m-calpain inh: -3; zVAD death conf: 2

How did COc1cccc(-c2cc(C(=O)N3CCCc4ccccc43)no2)c1 do in these assays?
HSV augment: inactive; L929 necroptosis: 0; TNF death inh: 2; m-calpain inh: -11

What do the screens show for `CC(=O)Nc1nc(C)c(-c2csc(Nc3ccc(O)cc3)n2)s1`?
HSV augment: inactive; L929 necroptosis: 77*; TNF death inh: 1; m-calpain inh: 24

What do the screens show for `S=c1[nH]nc(-c2ccco2)n1/N=C/C(Cl)=C/c1ccccc1`?
HSV augment: inactive; L929 necroptosis: 77*; TNF death inh: -9; m-calpain inh: -15; zVAD death conf: 4

Results for Cc1cccc(NC(=O)Nc2cc(C)cc(C)n2)c1 ?
HSV augment: inactive; L929 necroptosis: 76*; TNF death inh: 0; m-calpain inh: 22; zVAD death conf: 3

Results for Cc1cc(C(=O)CN2C(=O)c3ccccc3C2=O)c(C)n1C1CC1 ?
HSV augment: inactive; L929 necroptosis: 2; TNF death inh: -1; m-calpain inh: -44

What do the screens show for `O=C(c1ccco1)N(Cc1cccc([N+](=O)[O-])c1)c1ccc(Br)cc1`?
HSV augment: inactive; L929 necroptosis: -1; TNF death inh: -2; m-calpain inh: 52*

Results for Nc1nc(SCc2ccc(Cl)c(Cl)c2)n[nH]1 ?
HSV augment: inactive; L929 necroptosis: 3; TNF death inh: 1; m-calpain inh: -7

Results for O=C(O)[C@@H]1[C@@H]2C[C@@H]2CN1c1ncccc1[N+](=O)[O-] ?
HSV augment: inactive; L929 necroptosis: 0; TNF death inh: -1; m-calpain inh: -19

Results for COc1ccc(CCNc2nc(=S)[nH]c3cc(OC)c(OC)cc23)cc1OC ?
HSV augment: inactive; L929 necroptosis: 82*; TNF death inh: -2; m-calpain inh: -82

Results for c1cncc(-c2nc(NCCCn3ccnc3)c3ccccc3n2)c1 ?
HSV augment: inactive; L929 necroptosis: 75*; TNF death inh: 1; m-calpain inh: 1; zVAD death conf: 32

Results for Cc1ccc(C(=O)N2CCN(c3ccccc3F)CC2)cc1S(=O)(=O)N1CCOCC1 ?
HSV augment: inactive; L929 necroptosis: -1; TNF death inh: 0; m-calpain inh: -14

How did CC(/C=C1\SC(=S)N(c2ccc(C(=O)O)cc2)C1=O)=C\c1ccccc1 do in these assays?
HSV augment: inactive; L929 necroptosis: 0; TNF death inh: 0; m-calpain inh: 73*

What do the screens show for `CC(C)=CC(=O)Nc1nc2ccc([N+](=O)[O-])cc2s1`?
HSV augment: inactive; L929 necroptosis: 77*; TNF death inh: -5; m-calpain inh: -7; zVAD death conf: 38

Results for CCn1c2ccccc2c2cc([N+](=O)[O-])ccc21 ?
HSV augment: inactive; L929 necroptosis: 2; TNF death inh: 0; m-calpain inh: -21

How did CCC(=O)Nc1ccc(NC(=O)CSc2nnnn2-c2ccc3c(c2)OCCO3)cc1 do in these assays?
HSV augment: inactive; L929 necroptosis: 2; TNF death inh: 1; m-calpain inh: 13

Results for Cc1ccc(/C(O)=C/c2nc3ccccc3oc2=O)cc1 ?
HSV augment: inactive; L929 necroptosis: 77*; TNF death inh: 17; m-calpain inh: 6; zVAD death conf: 1

Results for CC1(Cc2ccc3c(c2)OCO3)NC(=O)NC1=O (stereo unspecified) ?
HSV augment: inactive; L929 necroptosis: 102*; TNF death inh: 17; m-calpain inh: -5; zVAD death conf: 59*

What do the screens show for `O=S(=O)(Nc1cccc2ncccc12)c1cccs1`?
HSV augment: inactive; L929 necroptosis: 79*; TNF death inh: 5; m-calpain inh: -9; zVAD death conf: 40

Results for O=C(NCc1cccs1)c1ccccc1 ?
HSV augment: inactive; L929 necroptosis: 1; TNF death inh: 4; m-calpain inh: 22

Results for CC(/C=C1\SC(=S)N(NC(=O)c2ccc(C)cc2)C1=O)=C\c1ccccc1 ?
HSV augment: inactive; L929 necroptosis: 0; TNF death inh: -3; m-calpain inh: -14

What do the screens show for `CCCc1ccc(OC(=O)c2ccc(O)cc2Cl)cc1`?
L929 necroptosis: -1; TNF death inh: 0; m-calpain inh: 62*

What do the screens show for `COc1ccc(N2C(=O)C3NN=C(C(=O)OCc4ccccc4)C3C2=O)cc1` (stereo unspecified)?
HSV augment: inactive; L929 necroptosis: 9; TNF death inh: 1; m-calpain inh: -17

Results for Cc1ccc(Nc2nc(-c3c(C)nc4ncccn34)cs2)cc1 ?
HSV augment: inactive; L929 necroptosis: 0; TNF death inh: -19; m-calpain inh: -23

Results for Cn1c(NCc2ccco2)nc2c1c(=O)n(Cc1ccc(Cl)cc1)c(=O)n2C ?
HSV augment: inactive; L929 necroptosis: 0; TNF death inh: 0; m-calpain inh: 46

How did O=C1C2CCCCC2C(=O)N1c1ccc(NC2CCCCC2)c([N+](=O)[O-])c1 (stereo unspecified) do in these assays?
HSV augment: inactive; L929 necroptosis: 3; TNF death inh: 0; m-calpain inh: 61*

Results for O=C(Nc1ccc(Cl)c(Cl)c1)c1cccc(S(=O)(=O)NCc2cccnc2)c1 ?
HSV augment: inactive; L929 necroptosis: 77*; TNF death inh: -5; m-calpain inh: 12; zVAD death conf: 2
